The results in this text go back to the supplement of paper PMC6555819.

For this assay, the system named is PPARg:RXRa 90nM:30nM, anti-RXR (NR concentration 90 nM, RXRa partner concentration 30 nM). The experiment in a line: PBM binding z-score (relative to random genomic background probes); higher = stronger binding; sequences stand for … in GC…GCGATTGACAGCGTAGAATGAAGG
The method, boiled down:
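For binding z-scores, the reference was random background probes on custom Agilent 4×180K protein-binding microarrays. These arrays were incubated 1 h with ligand-free nuclear receptor dimers in PBS pH 7.4, 2% milk, 0.02% Triton X-100, 1 mM DTT, 0.2 mg/mL BSA and 0.4 mg/ml salmon testes DNA. Fluorescence was scanned after antibody detection of each partner (one per run) and regression-normalized.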
Take ATGTCTAGGTAAAGTTCAGTGAAAGATCGATAGA: the PBM binding z-score is 4.25. Sequence TATTGTAGATCAACAGGAGGTTAAGAAAGATCGA gave a PBM binding z-score of 0.68. As for ATCGAGAGGTCGAGGTGAGTATAGAGAAAGGGAA, the figure is 1.15; as for TCTTGTAGATTAACAGGAGGTTAAGAAAGATCGA, 1.89.

CAAACTTGGTCACCGGAAGGTCAAAGTCCGCATG yielded a PBM binding z-score of 2.01.

In the case of TAGCCTAGGTCATGCGGGCCAGTATCGTGTCGGC, the PBM binding z-score amounted to 1.36. As for TCATATAGGTAAATGTGAAAGTCGAACGATATGA, the figure is 2.88; as for TAGCCAAGGTCATGGGCCAGTATACCACGCGAAC, 4.55; as for ATTTCTAGGTAAAGTTCAGTGAAAGATCGATAGA, 4.03.

In turn, ACTAGGAGGCCAAGGGTCACTCAAGATTAGTCCG yielded a PBM binding z-score of 8.35.

CCGACTGGGGCATAAGGATACCATAAGCCAGCCC yielded a PBM binding z-score of 0.707. As for TCGACTAGGTTACCAATGGGGCATTCAGCTTTCT, the figure is 2.06; as for TCTTGTAGATCGGCAGGTTAAGAAAGCTGGCCAA, 2.02; as for CAAACTAGGTCACGAAAGATCAAAGTCGAATGAC, 7.72. Next, TCTTGTAGATCAGCAGGTTAAGGAAGCTGGCCAA: 2.02.

GCGACTGGGGCATCAGCAGGTTACCAAAACTTAA: the PBM binding z-score is -0.000266. Next, CCTCGGAGGACAGAAGGTCAGAGCCGTCCGCTTT: 0.277. As for ATTGAAAGGTCGACGAGGTGAGTATACACCGTTT, the figure is 2.5. Next, CCTATTGGGCCAAAGGTCATTGATTCCAATGCTC: 12.1; AATACAGGGTCACTAGGCGAGAGTAGGTACGAAT: 4.89; ACTAGTTGGTGAGCTGAGGTCACACACAATTCGG: 1.3. As to TCATATAGGTAAAGGTGAAAGGCGAACGATATGA, the PBM binding z-score is 4.93.
